# Experimental data taken from article PMC7862700, “An all-to-all approach to the identification of sequence-specific readers for epigenetic DNA modifications on cytosine”.
# Legend:
# Assay in all cases: DAPPL (digital affinity profiling via proximity ligation, sequencing); 10 mM Tris-HCl pH 7.5, 50 mM NaCl, 1 mM DTT, 4% glycerol, room temperature, 30 min; GST-TFs on glutathione beads, 16-mer random dsDNA library, 0.1% formaldehyde crosslink after washing; high values mean tight binding
# FLI1 = target: T1, FLI1 (Homo sapiens, UniProt Q01543 1-452); conditions: protein: recombinant; tags: N-terminal GST; dsDNA, one strand shown
# T1 sequence: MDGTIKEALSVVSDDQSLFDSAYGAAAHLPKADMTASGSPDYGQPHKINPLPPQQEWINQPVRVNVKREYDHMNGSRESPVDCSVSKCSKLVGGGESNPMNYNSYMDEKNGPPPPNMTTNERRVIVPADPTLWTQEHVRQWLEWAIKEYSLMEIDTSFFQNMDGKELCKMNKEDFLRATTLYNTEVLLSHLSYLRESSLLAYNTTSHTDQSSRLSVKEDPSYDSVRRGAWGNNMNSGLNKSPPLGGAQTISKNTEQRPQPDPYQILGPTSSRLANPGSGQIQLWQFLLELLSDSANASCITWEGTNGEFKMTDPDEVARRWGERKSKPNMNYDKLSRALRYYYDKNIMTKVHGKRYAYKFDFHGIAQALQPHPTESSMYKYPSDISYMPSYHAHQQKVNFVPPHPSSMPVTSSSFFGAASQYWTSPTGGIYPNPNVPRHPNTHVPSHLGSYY
# Outline: (§1)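 In yeast, human transcription factors were expressed with a GST fusion, then pulled down on glutathione beads and given DNA barcodes. Pooled with a tag-only sample, they were exposed to 200 nmole of a 16-mer random double-stranded DNA library (Tris/NaCl/DTT/glycerol buffer, room temperature, 30 min), washed, crosslinked with 0.1% formaldehyde, proximity-ligated using BsaI/T4 ligase for 1 h at 37 °C, PCR-amplified and read on an Illumina NextSeq500. Each hexamer's frequency of reads for a factor, divided by the matching frequency for the tag-only sample, gives the binding signal.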
# ELK1 = target: T2, ELK1 (Homo sapiens, UniProt P19419 1-428); conditions: protein: recombinant; tags: N-terminal GST; dsDNA, one strand shown
# T2 sequence: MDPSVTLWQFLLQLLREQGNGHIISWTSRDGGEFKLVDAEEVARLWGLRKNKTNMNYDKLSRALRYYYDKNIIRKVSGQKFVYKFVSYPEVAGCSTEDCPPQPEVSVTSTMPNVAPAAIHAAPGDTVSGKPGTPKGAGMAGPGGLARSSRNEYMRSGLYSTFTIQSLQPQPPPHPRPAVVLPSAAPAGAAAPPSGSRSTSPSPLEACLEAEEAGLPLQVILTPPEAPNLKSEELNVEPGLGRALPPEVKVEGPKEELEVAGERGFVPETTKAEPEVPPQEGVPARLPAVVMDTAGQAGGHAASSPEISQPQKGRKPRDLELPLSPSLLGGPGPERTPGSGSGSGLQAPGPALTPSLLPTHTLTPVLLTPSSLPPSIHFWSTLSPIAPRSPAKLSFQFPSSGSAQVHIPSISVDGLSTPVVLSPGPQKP
# Outline: as §1
# GABPA = target: T3, GABPA (Homo sapiens, UniProt Q06546 1-454); conditions: protein: recombinant; tags: N-terminal GST; dsDNA, one strand shown
# T3 sequence: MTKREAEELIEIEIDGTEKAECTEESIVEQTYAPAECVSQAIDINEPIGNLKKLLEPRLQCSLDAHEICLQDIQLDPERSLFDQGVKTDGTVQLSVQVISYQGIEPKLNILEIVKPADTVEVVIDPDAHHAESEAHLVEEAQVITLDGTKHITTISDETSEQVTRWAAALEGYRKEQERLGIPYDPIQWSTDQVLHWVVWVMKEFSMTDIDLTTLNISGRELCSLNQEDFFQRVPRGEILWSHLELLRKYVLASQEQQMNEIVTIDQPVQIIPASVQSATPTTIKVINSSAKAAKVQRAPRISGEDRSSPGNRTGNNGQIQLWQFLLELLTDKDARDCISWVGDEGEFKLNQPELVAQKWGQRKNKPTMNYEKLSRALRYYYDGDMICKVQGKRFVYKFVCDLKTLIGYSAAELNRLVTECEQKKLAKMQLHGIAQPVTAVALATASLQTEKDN
# Outline: as §1
# ERG = target: T4, ERG (Homo sapiens, UniProt P11308 1-479); conditions: protein: recombinant; tags: N-terminal GST; dsDNA, one strand shown
# T4 sequence: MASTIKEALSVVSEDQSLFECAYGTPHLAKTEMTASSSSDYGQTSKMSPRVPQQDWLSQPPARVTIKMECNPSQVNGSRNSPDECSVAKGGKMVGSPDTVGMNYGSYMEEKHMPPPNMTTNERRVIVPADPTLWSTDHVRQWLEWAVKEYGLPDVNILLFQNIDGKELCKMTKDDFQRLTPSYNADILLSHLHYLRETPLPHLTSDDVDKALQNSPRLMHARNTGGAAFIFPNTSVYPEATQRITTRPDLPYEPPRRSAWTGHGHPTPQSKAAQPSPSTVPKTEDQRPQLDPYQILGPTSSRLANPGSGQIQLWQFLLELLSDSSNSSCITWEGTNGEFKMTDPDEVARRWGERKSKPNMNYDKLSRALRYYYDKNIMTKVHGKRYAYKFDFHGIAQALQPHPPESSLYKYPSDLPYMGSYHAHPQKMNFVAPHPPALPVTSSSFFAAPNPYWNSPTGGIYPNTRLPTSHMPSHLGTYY
# Outline: as §1
# ELF1 = ELF1 (Homo sapiens, UniProt P32519 1-619); conditions: protein: recombinant; tags: N-terminal GST; dsDNA, one strand shown
# Outline: as §1
# EHF = target: T5, EHF (Homo sapiens, UniProt Q9NZC4 1-300); conditions: protein: recombinant; tags: N-terminal GST; dsDNA, one strand shown
# T5 sequence: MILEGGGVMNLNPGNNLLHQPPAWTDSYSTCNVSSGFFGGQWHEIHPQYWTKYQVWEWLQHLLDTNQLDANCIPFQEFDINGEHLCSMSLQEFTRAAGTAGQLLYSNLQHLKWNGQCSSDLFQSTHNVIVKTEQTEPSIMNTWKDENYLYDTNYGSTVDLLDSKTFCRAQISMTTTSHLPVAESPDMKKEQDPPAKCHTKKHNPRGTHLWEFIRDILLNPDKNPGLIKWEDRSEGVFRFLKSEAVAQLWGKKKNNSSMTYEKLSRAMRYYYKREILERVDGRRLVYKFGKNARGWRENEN
# Outline: as §1
# SPI1 = SPI1 (Homo sapiens, UniProt P17947 1-270); conditions: protein: recombinant; tags: N-terminal GST; dsDNA, one strand shown
# Outline: as §1
# SPIB = SPIB (Homo sapiens, UniProt Q01892 1-262); conditions: protein: recombinant; tags: N-terminal GST; dsDNA, one strand shown
# Outline: as §1
# ELK3 = target: T6, ELK3 (Homo sapiens, UniProt P41970 1-407); conditions: protein: recombinant; tags: N-terminal GST; dsDNA, one strand shown
# T6 sequence: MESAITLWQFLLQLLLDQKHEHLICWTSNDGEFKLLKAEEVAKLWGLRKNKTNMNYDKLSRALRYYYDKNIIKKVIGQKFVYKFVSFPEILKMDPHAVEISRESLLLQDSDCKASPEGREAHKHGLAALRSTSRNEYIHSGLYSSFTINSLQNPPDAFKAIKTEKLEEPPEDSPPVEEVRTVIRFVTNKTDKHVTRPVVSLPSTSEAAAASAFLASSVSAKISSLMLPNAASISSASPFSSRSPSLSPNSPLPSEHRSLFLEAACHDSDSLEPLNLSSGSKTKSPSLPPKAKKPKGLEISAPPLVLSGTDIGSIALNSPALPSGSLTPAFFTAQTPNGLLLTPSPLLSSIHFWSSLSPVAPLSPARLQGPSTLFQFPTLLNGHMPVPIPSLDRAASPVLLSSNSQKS
# Outline: as §1
# FEV = target: T7, FEV (Homo sapiens, UniProt Q99581 1-238); conditions: protein: recombinant; tags: N-terminal GST; dsDNA, one strand shown
# T7 sequence: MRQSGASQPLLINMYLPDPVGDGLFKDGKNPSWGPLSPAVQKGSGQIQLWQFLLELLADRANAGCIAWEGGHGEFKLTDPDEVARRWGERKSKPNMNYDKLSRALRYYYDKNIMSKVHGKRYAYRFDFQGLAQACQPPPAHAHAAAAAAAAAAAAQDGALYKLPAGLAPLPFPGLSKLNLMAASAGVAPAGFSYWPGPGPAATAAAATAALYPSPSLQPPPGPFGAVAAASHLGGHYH
# Outline: as §1
# ETV5 = ETV5 (Homo sapiens, UniProt P41161 1-510); conditions: protein: recombinant; tags: N-terminal GST; dsDNA, one strand shown
# Outline: as §1
# HSF1 = HSF1 (Homo sapiens, UniProt Q00613 1-529); conditions: protein: recombinant; tags: N-terminal GST; chain copies: 3; dsDNA, one strand shown
# Outline: as §1
# SPIC = target: T8, SPIC (Homo sapiens, UniProt Q8N5J4 1-248); conditions: protein: recombinant; tags: N-terminal GST; dsDNA, one strand shown
# T8 sequence: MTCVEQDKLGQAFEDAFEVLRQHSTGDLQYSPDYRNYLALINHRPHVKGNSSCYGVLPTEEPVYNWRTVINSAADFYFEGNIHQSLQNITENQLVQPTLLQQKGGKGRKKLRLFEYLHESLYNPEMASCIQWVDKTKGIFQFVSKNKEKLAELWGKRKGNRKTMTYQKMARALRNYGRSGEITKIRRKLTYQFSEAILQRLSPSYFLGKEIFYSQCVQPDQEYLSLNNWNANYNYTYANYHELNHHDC
# Outline: as §1
# ELF4 = ELF4 (Homo sapiens, UniProt Q99607 1-663); conditions: protein: recombinant; tags: N-terminal GST; dsDNA, one strand shown
# Outline: as §1
# ELK4 = target: T9, ELK4 (Homo sapiens, UniProt P28324-2 1-405); conditions: protein: recombinant; tags: N-terminal GST; dsDNA, one strand shown
# T9 sequence: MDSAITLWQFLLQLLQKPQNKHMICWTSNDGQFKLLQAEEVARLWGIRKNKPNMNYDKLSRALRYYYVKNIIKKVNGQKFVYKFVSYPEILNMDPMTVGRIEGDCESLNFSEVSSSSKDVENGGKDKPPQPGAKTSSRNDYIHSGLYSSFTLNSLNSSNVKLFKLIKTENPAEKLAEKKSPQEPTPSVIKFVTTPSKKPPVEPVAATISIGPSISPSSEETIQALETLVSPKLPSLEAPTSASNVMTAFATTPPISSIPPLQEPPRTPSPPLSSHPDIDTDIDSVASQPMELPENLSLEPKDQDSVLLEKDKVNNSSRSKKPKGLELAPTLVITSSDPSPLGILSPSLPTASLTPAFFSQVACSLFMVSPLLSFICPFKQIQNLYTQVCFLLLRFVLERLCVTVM
# Outline: as §1
# ETV2 = target: T10, ETV2 (Homo sapiens, UniProt O00321 1-342); conditions: protein: recombinant; tags: N-terminal GST; dsDNA, one strand shown
# T10 sequence: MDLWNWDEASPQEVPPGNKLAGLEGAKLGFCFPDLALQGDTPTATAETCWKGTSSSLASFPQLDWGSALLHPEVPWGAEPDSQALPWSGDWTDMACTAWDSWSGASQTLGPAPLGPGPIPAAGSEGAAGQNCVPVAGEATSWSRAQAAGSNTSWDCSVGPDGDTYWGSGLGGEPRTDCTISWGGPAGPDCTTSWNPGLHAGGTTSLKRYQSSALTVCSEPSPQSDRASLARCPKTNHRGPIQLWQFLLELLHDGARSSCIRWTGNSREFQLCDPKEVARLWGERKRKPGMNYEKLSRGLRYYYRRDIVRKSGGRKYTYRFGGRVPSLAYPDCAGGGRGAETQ
# Outline: as §1
# ELF3 = target: T11, ELF3 (Homo sapiens, UniProt P78545 1-371); conditions: protein: recombinant; tags: N-terminal GST; dsDNA, one strand shown
# T11 sequence: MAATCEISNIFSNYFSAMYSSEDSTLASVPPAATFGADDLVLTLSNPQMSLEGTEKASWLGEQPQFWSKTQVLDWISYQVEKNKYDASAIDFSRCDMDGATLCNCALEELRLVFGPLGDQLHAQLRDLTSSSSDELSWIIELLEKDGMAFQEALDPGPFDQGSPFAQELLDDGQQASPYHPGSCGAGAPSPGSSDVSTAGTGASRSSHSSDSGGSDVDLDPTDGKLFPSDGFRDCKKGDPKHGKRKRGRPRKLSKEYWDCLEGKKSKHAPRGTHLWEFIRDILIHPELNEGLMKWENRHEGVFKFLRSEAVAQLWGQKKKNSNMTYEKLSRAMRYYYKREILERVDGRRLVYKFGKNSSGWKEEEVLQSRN
# Outline: as §1
# CRX = CRX (Homo sapiens, UniProt O43186 1-299); conditions: protein: recombinant; tags: N-terminal GST; dsDNA, one strand shown
# Outline: as §1
# ETV1 = ETV1 (Homo sapiens, UniProt P50549 1-477); conditions: protein: recombinant; tags: N-terminal GST; dsDNA, one strand shown
# Outline: as §1
# Chain of ETV1 (P50549 whole entry): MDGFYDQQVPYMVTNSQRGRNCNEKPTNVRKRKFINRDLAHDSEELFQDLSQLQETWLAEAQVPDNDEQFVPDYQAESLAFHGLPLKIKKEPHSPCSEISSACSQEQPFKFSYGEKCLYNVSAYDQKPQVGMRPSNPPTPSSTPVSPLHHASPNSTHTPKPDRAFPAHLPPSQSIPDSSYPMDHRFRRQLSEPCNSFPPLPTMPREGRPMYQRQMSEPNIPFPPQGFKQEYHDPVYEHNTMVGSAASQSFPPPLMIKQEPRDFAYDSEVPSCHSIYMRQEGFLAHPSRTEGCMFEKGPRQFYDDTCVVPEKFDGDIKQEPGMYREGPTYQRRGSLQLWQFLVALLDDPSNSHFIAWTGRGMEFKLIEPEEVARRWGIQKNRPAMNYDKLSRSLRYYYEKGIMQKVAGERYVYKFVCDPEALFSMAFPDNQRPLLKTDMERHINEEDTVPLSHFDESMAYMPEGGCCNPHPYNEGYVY
# Chain of SPIB (Q01892 whole entry): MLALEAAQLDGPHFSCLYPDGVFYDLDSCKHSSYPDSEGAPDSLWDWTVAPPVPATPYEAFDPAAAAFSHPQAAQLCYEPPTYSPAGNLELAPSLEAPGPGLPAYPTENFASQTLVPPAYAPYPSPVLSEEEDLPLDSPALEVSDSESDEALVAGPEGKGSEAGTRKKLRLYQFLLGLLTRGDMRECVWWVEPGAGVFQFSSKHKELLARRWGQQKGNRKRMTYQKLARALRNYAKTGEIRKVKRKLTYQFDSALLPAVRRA
# Chain of ETV5 (P41161 whole entry): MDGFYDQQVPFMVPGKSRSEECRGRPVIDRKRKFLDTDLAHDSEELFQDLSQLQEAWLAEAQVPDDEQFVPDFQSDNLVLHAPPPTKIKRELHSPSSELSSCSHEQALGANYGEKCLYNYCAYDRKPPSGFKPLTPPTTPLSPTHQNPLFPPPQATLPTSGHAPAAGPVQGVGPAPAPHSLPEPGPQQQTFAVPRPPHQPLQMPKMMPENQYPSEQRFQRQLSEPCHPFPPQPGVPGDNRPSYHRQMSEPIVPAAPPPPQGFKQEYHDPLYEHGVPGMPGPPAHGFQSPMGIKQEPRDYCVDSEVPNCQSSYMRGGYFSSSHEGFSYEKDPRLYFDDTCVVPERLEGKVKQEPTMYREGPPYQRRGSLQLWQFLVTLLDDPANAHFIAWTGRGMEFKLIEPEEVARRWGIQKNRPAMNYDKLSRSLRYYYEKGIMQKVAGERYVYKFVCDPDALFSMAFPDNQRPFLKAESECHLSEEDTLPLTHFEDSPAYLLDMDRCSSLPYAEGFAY
# Chain of ELF4 (Q99607 whole entry): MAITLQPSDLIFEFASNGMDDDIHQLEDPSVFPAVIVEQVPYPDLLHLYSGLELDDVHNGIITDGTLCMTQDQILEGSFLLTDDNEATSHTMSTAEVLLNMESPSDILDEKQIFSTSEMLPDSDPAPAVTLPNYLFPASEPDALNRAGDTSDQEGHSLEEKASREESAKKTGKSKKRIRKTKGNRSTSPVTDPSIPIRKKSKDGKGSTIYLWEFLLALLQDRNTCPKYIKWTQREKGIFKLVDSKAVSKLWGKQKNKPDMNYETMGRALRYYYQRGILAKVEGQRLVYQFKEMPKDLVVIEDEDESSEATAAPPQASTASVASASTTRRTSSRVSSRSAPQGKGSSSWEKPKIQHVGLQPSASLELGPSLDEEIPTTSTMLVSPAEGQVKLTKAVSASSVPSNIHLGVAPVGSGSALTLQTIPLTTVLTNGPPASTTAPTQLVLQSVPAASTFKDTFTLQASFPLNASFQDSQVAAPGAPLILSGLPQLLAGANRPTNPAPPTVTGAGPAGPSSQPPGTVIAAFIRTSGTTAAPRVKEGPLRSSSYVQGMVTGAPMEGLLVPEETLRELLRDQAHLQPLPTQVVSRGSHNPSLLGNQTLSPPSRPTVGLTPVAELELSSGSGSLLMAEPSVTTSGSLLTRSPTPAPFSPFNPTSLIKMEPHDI
# Chain of CRX (O43186 whole entry): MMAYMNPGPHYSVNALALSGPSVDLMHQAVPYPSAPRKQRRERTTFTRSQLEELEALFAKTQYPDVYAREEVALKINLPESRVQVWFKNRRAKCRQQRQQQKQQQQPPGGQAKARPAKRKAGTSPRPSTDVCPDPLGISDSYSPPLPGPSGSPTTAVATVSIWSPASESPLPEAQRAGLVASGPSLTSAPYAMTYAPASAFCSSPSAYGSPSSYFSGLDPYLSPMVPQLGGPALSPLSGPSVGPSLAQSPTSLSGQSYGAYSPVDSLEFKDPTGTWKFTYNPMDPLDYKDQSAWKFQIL
# Chain of HSF1 (Q00613 whole entry): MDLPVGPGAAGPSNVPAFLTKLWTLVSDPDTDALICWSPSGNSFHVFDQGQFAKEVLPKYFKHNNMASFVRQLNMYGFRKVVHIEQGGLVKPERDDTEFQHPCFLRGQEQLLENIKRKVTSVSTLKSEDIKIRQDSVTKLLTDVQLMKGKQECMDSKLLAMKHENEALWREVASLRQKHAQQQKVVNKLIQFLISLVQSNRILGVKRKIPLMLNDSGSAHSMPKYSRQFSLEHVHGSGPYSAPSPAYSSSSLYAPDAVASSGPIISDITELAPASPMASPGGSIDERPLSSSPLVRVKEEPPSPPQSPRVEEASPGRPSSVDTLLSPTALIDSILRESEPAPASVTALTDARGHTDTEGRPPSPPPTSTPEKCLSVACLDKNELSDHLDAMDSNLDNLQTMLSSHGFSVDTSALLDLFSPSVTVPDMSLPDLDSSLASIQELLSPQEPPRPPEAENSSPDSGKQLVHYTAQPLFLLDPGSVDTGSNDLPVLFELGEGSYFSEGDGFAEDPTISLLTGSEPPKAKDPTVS
# Chain of ELF1 (P32519 whole entry): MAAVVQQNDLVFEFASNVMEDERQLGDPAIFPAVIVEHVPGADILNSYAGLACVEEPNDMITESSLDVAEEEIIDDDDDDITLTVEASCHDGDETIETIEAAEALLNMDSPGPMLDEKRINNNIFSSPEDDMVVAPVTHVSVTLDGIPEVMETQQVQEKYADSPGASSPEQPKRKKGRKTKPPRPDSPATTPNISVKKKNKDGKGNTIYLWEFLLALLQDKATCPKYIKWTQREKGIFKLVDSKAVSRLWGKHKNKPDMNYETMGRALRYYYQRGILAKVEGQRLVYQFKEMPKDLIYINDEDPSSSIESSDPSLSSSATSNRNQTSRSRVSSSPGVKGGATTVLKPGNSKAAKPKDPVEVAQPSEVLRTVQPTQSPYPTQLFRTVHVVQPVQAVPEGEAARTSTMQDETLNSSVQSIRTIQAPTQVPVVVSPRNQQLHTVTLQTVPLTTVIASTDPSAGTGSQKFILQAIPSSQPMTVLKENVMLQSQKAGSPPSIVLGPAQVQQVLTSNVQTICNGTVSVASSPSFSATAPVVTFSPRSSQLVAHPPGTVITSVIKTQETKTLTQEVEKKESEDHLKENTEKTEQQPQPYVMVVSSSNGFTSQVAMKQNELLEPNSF
sequence,measurement,setting,value
TTACTC,binding signal,FLI1,"1.31 fold enrichment (6-mer frequency, TF over GST control)"
same,binding signal,ELK1,"1.24 fold enrichment (6-mer frequency, TF over GST control)"
same,binding signal,GABPA,"1.26 fold enrichment (6-mer frequency, TF over GST control)"
same,binding signal,ERG,"1.19 fold enrichment (6-mer frequency, TF over GST control)"
same,binding signal,ELF1,"1.24 fold enrichment (6-mer frequency, TF over GST control)"
same,binding signal,EHF,"1.34 fold enrichment (6-mer frequency, TF over GST control)"
same,binding signal,SPI1,"1.32 fold enrichment (6-mer frequency, TF over GST control)"
same,binding signal,SPIB,"1.24 fold enrichment (6-mer frequency, TF over GST control)"
same,binding signal,ELK3,"1.26 fold enrichment (6-mer frequency, TF over GST control)"
same,binding signal,FEV,"1.21 fold enrichment (6-mer frequency, TF over GST control)"
same,binding signal,ETV5,"1.24 fold enrichment (6-mer frequency, TF over GST control)"
same,binding signal,HSF1,"1.49 fold enrichment (6-mer frequency, TF over GST control)"
same,binding signal,SPIC,"1.24 fold enrichment (6-mer frequency, TF over GST control)"
same,binding signal,ELF4,"1.29 fold enrichment (6-mer frequency, TF over GST control)"
same,binding signal,ELK4,"1.34 fold enrichment (6-mer frequency, TF over GST control)"
same,binding signal,ETV2,"1.37 fold enrichment (6-mer frequency, TF over GST control)"
same,binding signal,ELF3,"1.43 fold enrichment (6-mer frequency, TF over GST control)"
same,binding signal,CRX,"1.91 fold enrichment (6-mer frequency, TF over GST control)"
same,binding signal,ETV1,"1.32 fold enrichment (6-mer frequency, TF over GST control)"
